Results from PubChem BioAssay AID1159580 (chemical genetic matrix, 2015).
The campaign covered roughly 5,500 compounds. About 2,000 (36%) were called active. Not shown: some 18% with an inconclusive outcome. Rule as the data show it: active = normalized growth mostly below about 0.91 (no sharp cut-off); inconclusive = no clear call, values can overlap the other calls; inactive = mostly above about 0.92. The list shows a part of the results.

Assay: chemical genetic growth profiling, strain panel (AID 1159580);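 also: tested at 20 µM; growth read once vehicle control cultures reached saturation at 30 °C; 1 = growth at the plate median or of vehicle wells; lower values mean less growth of the strain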
Conditions: S. cerevisiae deletion strains, growth OD

Measured: normalized growth

CC1=NN=C(c2ccc(N)cc2)c2cc3c(cc2C1)OCO3
inactive: locus YAL013W, strain DEP1, stronger effect = lower value 0.989 | locus YAL040C, strain CLN3, stronger effect = lower value 0.968 | locus YCL061C, strain MRC1 (second series), stronger effect = lower value 0.991 | locus YDR363W, strain ESC2, stronger effect = lower value 0.986 | locus YER002W, strain NOP16, stronger effect = lower value 0.967 | locus YMR263W, strain SAP30, stronger effect = lower value 0.996 | locus YMR307W, strain GAS1, stronger effect = lower value 1 | locus YNL128W, strain TEP1, stronger effect = lower value 0.983 | locus YNL153C, strain GIM3, stronger effect = lower value 0.957 | locus YNL175C, strain NOP13, stronger effect = lower value 0.968 | locus YNL197C, strain WHI3, stronger effect = lower value 0.964 | locus YNL224C, strain SQS1, stronger effect = lower value 0.989 | locus YOR083W, strain WHI5 (second series), stronger effect = lower value 0.936 | locus YPL055C, strain LGE1, stronger effect = lower value 0.984

Cc1nnc2n1N=C(c1ccc(CC(C)C)cc1)C(C)S2 (stereo not given)
inactive: locus YAR019C, strain CDC15, stronger effect = lower value 0.971 | locus YBL105C, strain PKC1, stronger effect = lower value 0.975 | locus YBR135W, strain CKS1, stronger effect = lower value 0.964 | locus YBR136W, strain MEC1, stronger effect = lower value 0.975 | locus YBR160W, strain CDC28, stronger effect = lower value 0.978 | locus YDL017W, strain CDC7, stronger effect = lower value 0.982 | locus YDL028C, strain MPS1, stronger effect = lower value 0.972 | locus YDL101C, strain DUN1, stronger effect = lower value 0.965 | locus YDL108W, strain KIN28, stronger effect = lower value 0.97 | locus YDL132W, strain cdc53, stronger effect = lower value 0.972 | locus YDL214C, strain PRR2, stronger effect = lower value 0.98 | locus YDR052C, strain DBF4, stronger effect = lower value 0.977 | locus YDR054C, strain cdc34, stronger effect = lower value 0.973 | locus YDR226W, strain ADK1, stronger effect = lower value 0.966 | locus YDR477W, strain SNF1, stronger effect = lower value 0.975 | locus YER123W, strain YCK3, stronger effect = lower value 0.941 | locus YER133W, strain GLC7, stronger effect = lower value 0.972 | locus YFL009W, strain cdc4, stronger effect = lower value 0.971 | locus YFL029C, strain CAK1, stronger effect = lower value 0.971 | locus YFR003C, strain YPI1, stronger effect = lower value 0.978 | locus YFR019W, strain FAB1, stronger effect = lower value 0.986 | locus YFR028C, strain CDC14, stronger effect = lower value 0.969 | locus YGR040W, strain KSS1, stronger effect = lower value 0.979 | locus YGR052W, strain FMP48, stronger effect = lower value 1.05 | locus YGR092W, strain DBF2, stronger effect = lower value 0.971 | locus YHR030C, strain SLT2, stronger effect = lower value 1.08 | locus YHR079C, strain IRE1, stronger effect = lower value 1.05 | locus YHR082C, strain KSP1, stronger effect = lower value 1.05 | locus YHR205W, strain SCH9, stronger effect = lower value 0.977 | locus YIL147C, strain SLN1, stronger effect = lower value 0.964 | locus YJL095W, strain BCK1, stronger effect = lower value 1.06 | locus YJL128C, strain PBS2, stronger effect = lower value 0.931 | locus YJL157C, strain FAR1, stronger effect = lower value 0.983 | locus YJR016C, strain ILV3, stronger effect = lower value 0.98 | locus YJR066W, strain TOR1 (second series), stronger effect = lower value 0.971 | locus YJR066W, strain TOR1, stronger effect = lower value 1.07 | locus YKL048C, strain ELM1, stronger effect = lower value 0.979 | locus YKL067W, strain YNK1, stronger effect = lower value 0.98 | locus YKL101W, strain HSL1, stronger effect = lower value 0.985 | locus YKL193C, strain SDS22, stronger effect = lower value 0.972 | locus YKL203C, strain TOR2, stronger effect = lower value 1.04 | locus YLR113W, strain HOG1, stronger effect = lower value 0.973 | locus YLR133W, strain CKI1, stronger effect = lower value 0.985 | locus YLR403W, strain SFP1, stronger effect = lower value 0.965 | locus YML070W, strain DAK1, stronger effect = lower value 0.968 | locus YMR001C, strain CDC5, stronger effect = lower value 0.974 | locus YMR205C, strain PFK2 (second series), stronger effect = lower value 0.986 | locus YMR277W, strain FCP1, stronger effect = lower value 0.975 | locus YNL006W, strain LST8, stronger effect = lower value 0.986 | locus YNL020C, strain ARK1, stronger effect = lower value 0.997 | locus YNL161W, strain CBK1, stronger effect = lower value 0.977 | locus YNL183C, strain NPR1, stronger effect = lower value 1.05 | locus YNL207W, strain RIO2, stronger effect = lower value 0.98 | locus YNL222W, strain SSU72, stronger effect = lower value 0.97 | locus YNL307C, strain MCK1 (second series), stronger effect = lower value 0.97 | locus YOL078W, strain AVO1, stronger effect = lower value 0.977 | locus YOL136C, strain PFK27, stronger effect = lower value 0.975 | locus YOR061W, strain CKA2, stronger effect = lower value 0.972 | locus YOR119C, strain RIO1, stronger effect = lower value 0.982 | locus YOR231W, strain MKK1, stronger effect = lower value 1.04 | locus YOR329C, strain SCD5, stronger effect = lower value 0.98 | locus YPL031C, strain PHO85, stronger effect = lower value 0.983 | locus YPL153C, strain RAD53, stronger effect = lower value 0.956 | locus YPL204W, strain HRR25, stronger effect = lower value 0.96 | locus YPL209C, strain IPL1, stronger effect = lower value 0.98 | locus YPL256C, strain CLN2, stronger effect = lower value 1.02 | locus YPR025C, strain CCL1, stronger effect = lower value 0.969 | locus YPR106W, strain ISR1, stronger effect = lower value 0.979 | locus YPR111W, strain DBF20, stronger effect = lower value 0.967 | strain NNK1, stronger effect = lower value 0.978 | strain TSCII, stronger effect = lower value 0.972
